# Measurements taken from ChEMBL document CHEMBL1961873, “Compounds: GSK PKIS; Assays: Nanosyn kinase panel” (2012).
# Experiments:
# [1] = target: Sphingosine kinase 1 (Homo sapiens) (UniProt Q9NYA1); conditions: at 1 µM;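 note: mean SPHK1 inhibition value reported from the GSK PKIS kinase panel screen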
# [2] = target: T1, Sphingosine kinase 2 (Homo sapiens) (UniProt Q9NRA0); conditions: at 0.1 µM
# T1 sequence (whole entry): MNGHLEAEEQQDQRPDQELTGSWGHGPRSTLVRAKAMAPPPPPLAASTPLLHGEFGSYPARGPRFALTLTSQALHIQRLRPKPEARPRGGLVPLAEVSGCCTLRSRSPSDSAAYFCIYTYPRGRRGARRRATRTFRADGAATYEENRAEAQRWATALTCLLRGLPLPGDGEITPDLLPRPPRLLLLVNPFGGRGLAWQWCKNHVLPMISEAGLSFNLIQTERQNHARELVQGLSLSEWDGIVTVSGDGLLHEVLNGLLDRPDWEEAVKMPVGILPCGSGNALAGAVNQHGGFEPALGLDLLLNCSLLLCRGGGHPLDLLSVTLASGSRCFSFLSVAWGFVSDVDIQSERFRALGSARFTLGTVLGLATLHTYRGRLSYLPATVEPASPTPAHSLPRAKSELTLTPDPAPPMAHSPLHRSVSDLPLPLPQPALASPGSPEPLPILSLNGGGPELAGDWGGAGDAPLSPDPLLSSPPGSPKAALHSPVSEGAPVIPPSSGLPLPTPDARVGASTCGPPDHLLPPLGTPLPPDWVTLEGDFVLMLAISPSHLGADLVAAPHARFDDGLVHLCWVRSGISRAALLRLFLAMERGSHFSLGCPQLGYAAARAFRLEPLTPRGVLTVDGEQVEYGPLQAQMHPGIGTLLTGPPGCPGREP
# [3] = target: T1, Sphingosine kinase 2 (Homo sapiens); conditions: at 1 µM
# [4] = target: Casein kinase II subunit alpha (Homo sapiens) (UniProt P68400); conditions: at 0.1 µM
# [5] = target: Casein kinase II subunit alpha (Homo sapiens) (UniProt P68400); conditions: at 1 µM
# [6] = target: T2, Inhibitor of nuclear factor kappa-B kinase subunit alpha (Homo sapiens) (UniProt O15111); conditions: at 0.1 µM
# T2 sequence (whole entry): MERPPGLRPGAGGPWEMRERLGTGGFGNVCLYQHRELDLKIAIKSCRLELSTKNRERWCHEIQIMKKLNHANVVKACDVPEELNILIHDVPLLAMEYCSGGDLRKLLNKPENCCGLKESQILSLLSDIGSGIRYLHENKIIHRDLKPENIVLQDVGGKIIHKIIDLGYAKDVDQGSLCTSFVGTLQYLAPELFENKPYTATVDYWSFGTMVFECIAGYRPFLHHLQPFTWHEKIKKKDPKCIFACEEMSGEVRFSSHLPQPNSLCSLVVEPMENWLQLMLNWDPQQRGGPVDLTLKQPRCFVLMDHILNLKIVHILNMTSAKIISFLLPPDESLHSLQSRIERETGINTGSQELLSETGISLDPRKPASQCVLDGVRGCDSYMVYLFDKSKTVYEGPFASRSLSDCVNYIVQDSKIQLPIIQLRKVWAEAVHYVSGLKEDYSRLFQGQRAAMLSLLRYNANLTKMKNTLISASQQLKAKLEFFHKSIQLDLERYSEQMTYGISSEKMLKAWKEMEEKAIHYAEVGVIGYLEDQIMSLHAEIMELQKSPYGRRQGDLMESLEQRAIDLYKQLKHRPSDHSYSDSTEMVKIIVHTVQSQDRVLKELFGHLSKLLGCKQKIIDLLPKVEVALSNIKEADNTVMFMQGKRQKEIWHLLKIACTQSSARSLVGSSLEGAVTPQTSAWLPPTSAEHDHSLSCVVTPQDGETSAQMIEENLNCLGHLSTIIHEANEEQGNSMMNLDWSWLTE
# [7] = target: T2, Inhibitor of nuclear factor kappa-B kinase subunit alpha (Homo sapiens); conditions: at 1 µM
# [8] = target: T3, Inhibitor of nuclear factor kappa-B kinase subunit beta (Homo sapiens) (UniProt O14920); conditions: at 0.1 µM
# T3 sequence (whole entry): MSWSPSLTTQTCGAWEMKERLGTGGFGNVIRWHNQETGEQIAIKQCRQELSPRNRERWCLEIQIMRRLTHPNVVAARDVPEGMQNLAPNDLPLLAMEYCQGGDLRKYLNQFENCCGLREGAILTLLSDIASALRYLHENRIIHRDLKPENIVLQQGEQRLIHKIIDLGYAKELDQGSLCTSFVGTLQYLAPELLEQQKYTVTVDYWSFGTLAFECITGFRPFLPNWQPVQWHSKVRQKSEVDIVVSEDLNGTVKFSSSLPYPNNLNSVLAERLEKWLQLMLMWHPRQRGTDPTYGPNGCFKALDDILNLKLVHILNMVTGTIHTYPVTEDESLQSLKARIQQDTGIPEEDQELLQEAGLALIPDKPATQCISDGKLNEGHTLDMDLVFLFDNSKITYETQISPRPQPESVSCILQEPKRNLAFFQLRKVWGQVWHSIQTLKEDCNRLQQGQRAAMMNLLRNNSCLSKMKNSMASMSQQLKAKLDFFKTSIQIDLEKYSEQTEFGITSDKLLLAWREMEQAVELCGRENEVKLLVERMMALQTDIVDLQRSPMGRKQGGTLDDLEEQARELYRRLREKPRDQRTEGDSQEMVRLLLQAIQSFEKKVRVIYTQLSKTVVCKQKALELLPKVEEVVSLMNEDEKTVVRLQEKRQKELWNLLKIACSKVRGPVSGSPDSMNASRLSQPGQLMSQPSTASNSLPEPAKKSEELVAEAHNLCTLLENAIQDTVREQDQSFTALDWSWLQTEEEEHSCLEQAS
# [9] = target: T3, Inhibitor of nuclear factor kappa-B kinase subunit beta (Homo sapiens); conditions: at 1 µM
# [10] = target: T4, Inhibitor of nuclear factor kappa-B kinase subunit epsilon (Homo sapiens) (UniProt Q14164); conditions: at 0.1 µM
# T4 sequence (whole entry): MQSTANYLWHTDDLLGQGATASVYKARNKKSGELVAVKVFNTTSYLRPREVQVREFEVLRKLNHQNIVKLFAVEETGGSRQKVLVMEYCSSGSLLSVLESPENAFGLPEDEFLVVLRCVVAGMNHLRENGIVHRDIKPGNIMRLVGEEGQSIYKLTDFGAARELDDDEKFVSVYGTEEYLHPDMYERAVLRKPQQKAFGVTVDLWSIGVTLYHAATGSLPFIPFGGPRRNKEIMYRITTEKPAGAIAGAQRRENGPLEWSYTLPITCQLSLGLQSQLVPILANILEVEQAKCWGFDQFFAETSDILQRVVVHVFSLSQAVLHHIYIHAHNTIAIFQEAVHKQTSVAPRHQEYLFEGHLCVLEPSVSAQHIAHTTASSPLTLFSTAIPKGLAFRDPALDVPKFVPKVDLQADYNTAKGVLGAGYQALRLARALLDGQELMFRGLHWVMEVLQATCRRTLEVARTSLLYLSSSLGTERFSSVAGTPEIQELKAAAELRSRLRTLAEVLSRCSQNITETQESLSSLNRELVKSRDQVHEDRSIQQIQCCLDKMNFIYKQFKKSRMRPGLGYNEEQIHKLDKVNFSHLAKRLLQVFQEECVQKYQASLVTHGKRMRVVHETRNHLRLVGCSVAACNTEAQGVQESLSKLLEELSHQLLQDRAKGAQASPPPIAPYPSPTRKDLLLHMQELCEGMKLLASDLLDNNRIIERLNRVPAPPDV
# [11] = target: T4, Inhibitor of nuclear factor kappa-B kinase subunit epsilon (Homo sapiens); conditions: at 1 µM
# [12] = target: T5, Serine/threonine-protein kinase Nek1 (Homo sapiens) (UniProt Q96PY6); conditions: at 0.1 µM
# T5 sequence (whole entry): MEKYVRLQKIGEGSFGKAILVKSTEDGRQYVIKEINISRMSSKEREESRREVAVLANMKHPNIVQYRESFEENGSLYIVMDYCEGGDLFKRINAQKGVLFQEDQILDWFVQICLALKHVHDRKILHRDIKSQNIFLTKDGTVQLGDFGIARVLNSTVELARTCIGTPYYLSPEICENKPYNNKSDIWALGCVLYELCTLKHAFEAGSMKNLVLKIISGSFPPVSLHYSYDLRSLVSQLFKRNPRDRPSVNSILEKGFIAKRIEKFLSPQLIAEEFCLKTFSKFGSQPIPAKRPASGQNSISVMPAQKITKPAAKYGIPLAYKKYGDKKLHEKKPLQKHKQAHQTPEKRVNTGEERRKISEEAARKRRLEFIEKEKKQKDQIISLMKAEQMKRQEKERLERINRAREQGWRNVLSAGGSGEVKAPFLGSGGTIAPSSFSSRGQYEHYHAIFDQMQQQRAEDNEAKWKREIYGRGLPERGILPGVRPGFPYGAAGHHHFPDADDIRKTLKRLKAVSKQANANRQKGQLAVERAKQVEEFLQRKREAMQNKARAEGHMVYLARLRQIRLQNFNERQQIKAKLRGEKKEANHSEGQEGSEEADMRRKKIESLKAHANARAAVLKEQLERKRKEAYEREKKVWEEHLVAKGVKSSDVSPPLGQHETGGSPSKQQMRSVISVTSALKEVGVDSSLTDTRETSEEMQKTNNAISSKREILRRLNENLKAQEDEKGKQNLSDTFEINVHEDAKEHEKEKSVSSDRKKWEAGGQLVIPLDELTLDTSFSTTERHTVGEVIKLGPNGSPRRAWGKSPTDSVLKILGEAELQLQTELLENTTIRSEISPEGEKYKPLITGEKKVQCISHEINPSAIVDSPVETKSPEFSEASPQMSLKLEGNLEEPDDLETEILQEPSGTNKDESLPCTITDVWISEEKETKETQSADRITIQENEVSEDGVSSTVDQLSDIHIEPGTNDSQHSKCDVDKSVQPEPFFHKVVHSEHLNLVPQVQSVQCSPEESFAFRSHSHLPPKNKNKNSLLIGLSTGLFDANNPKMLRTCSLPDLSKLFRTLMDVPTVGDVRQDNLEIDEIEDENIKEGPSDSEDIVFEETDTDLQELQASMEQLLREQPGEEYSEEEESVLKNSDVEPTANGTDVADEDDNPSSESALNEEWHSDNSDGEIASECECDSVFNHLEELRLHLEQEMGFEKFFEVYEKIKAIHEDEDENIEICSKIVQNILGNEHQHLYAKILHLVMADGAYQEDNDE
# [13] = target: T5, Serine/threonine-protein kinase Nek1 (Homo sapiens); conditions: at 1 µM
# [14] = target: T6, Serine/threonine-protein kinase Nek2 (Homo sapiens) (UniProt P51955); conditions: at 0.1 µM
# T6 sequence (whole entry): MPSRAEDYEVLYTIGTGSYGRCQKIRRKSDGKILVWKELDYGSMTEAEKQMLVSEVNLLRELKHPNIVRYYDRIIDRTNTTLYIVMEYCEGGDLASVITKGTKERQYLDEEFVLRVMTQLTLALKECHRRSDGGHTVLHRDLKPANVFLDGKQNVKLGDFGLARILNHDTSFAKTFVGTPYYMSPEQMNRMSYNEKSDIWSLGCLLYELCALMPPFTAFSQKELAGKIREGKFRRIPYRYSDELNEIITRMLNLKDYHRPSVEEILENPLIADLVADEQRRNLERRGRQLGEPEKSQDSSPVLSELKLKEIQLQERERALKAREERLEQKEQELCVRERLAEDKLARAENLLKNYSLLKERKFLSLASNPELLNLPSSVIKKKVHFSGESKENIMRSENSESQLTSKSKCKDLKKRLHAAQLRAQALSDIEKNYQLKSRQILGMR
# [15] = target: T6, Serine/threonine-protein kinase Nek2 (Homo sapiens); conditions: at 1 µM
# [16] = target: Serine/threonine-protein kinase Nek6 (Homo sapiens) (UniProt Q9HC98); conditions: at 0.1 µM
# [17] = target: Serine/threonine-protein kinase Nek6 (Homo sapiens) (UniProt Q9HC98); conditions: at 1 µM
# [18] = target: Serine/threonine-protein kinase Nek7 (Homo sapiens) (UniProt Q8TDX7); conditions: at 0.1 µM
# [19] = target: Serine/threonine-protein kinase Nek7 (Homo sapiens) (UniProt Q8TDX7); conditions: at 1 µM
# [20] = target: T7, Serine/threonine-protein kinase Nek9 (Homo sapiens) (UniProt Q8TD19); conditions: at 0.1 µM;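 note: reported value is the mean percent inhibition of NEK9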
# T7 sequence (whole entry): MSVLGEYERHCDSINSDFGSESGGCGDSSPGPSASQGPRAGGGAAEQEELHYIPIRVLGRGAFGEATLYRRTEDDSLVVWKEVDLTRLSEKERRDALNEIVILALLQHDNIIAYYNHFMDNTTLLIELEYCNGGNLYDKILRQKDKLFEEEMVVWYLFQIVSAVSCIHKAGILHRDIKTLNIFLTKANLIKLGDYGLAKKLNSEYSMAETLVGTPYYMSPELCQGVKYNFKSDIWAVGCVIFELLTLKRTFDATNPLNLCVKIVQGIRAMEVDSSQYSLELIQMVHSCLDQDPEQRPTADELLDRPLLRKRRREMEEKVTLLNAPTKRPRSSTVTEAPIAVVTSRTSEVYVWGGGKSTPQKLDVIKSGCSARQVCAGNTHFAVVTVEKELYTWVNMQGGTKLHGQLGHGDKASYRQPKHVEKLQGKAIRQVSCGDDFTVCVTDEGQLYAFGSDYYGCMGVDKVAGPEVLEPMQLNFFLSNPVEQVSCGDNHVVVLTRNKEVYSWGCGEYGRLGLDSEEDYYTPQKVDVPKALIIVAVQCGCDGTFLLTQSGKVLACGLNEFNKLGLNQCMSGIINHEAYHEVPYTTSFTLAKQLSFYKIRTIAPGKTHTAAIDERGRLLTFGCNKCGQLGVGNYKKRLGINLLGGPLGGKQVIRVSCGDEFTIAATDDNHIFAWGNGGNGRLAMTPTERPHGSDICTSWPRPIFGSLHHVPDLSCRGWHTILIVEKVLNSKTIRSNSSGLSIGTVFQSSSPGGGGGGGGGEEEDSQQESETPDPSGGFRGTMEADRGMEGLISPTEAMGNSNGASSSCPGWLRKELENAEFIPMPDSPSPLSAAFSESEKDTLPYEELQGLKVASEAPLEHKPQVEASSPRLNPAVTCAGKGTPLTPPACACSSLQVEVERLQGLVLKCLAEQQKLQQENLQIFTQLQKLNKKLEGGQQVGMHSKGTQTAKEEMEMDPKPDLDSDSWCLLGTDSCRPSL
# Sequence of Sphingosine kinase 1 (Homo sapiens) (Q9NYA1 whole entry): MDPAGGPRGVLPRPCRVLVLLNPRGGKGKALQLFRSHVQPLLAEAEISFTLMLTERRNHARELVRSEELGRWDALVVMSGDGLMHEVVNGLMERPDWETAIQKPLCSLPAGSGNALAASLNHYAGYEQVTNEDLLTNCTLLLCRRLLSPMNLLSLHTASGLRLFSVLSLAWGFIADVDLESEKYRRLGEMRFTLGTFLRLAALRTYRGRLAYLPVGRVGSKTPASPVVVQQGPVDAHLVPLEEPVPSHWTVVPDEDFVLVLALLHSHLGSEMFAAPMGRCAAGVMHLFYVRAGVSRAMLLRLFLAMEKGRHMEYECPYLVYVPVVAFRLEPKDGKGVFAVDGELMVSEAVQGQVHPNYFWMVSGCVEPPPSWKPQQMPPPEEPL
# Sequence of Serine/threonine-protein kinase Nek7 (Homo sapiens) (Q8TDX7 whole entry, looked up): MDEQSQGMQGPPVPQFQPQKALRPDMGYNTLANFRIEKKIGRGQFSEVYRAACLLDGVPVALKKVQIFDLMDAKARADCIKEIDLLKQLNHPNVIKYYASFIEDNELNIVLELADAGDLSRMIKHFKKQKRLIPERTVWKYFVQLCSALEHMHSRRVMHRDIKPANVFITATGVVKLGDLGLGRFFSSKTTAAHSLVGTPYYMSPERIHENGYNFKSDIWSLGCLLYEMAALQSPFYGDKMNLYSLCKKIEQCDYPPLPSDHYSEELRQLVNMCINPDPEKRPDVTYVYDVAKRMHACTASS
# Sequence of Serine/threonine-protein kinase Nek6 (Homo sapiens) (Q9HC98 whole entry): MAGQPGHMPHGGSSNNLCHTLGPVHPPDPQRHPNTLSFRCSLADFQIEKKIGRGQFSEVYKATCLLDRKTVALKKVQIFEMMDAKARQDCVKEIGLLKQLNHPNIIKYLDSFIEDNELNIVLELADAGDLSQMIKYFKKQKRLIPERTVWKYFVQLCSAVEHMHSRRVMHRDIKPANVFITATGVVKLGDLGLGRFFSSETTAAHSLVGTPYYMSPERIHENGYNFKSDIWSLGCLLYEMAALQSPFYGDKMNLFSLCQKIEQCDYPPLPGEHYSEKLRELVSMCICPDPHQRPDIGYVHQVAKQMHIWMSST
# Sequence of Casein kinase II subunit alpha (Homo sapiens) (P68400 whole entry, looked up): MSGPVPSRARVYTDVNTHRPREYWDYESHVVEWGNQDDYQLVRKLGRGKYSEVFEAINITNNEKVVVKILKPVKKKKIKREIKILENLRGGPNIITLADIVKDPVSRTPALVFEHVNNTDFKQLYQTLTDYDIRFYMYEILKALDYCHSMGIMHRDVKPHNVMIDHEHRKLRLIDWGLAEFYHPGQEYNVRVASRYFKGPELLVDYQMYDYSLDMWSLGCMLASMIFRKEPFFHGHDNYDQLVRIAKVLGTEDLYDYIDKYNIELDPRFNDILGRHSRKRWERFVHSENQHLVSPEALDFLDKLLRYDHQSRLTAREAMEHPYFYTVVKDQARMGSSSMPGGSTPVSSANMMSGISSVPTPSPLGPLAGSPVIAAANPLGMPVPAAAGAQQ
SMILES,inhibition [1] [%],inhibition [2] [%],inhibition [3] [%],inhibition [4] [%],inhibition [5] [%],inhibition [6] [%],inhibition [7] [%],inhibition [8] [%],inhibition [9] [%],inhibition [10] [%],inhibition [11] [%],inhibition [12] [%],inhibition [13] [%],inhibition [14] [%],inhibition [15] [%],inhibition [16] [%],inhibition [17] [%],inhibition [18] [%],inhibition [19] [%],inhibition [20] [%]
CS(=O)(=O)CCNCc1nc(-c2ccc3ncnc(Nc4ccc(OCc5cccc(C(F)(F)F)c5)cc4)c3c2)cs1,1.3,0.09,-0.46,-0.05,1.3,-2.52,-0.52,3.26,1.84,-0.33,2.82,1.67,3.9,2.86,0.5,-0.59,2.66,1.6,5.52,3.06
CCOc1nccc2c1nc(-c1nonc1N)n2CC,7.65,-0.3,0.06,5.33,14.6,2.3,3.59,0.86,5.41,7.17,6.4,5.3,8.93,3.98,7.87,5.75,5.08,2.9,3.26,6.44
N#Cc1cccc(Nc2nccc(-c3cnn4ncccc34)n2)c1,-1.39,0,-6.48,20.4,63.9,9.53,31,7.83,20.5,7.68,27.9,2.07,10.9,1.93,6.24,3.54,5.8,-4.91,4.18,7
